# According to PubChem BioAssay (Tox21):
# Results filed as inconclusive are left out. Active and inactive are the calls of the source. The call rests on the fitted dose curve; in most records, active means well fitted cell-killing curve with a large enough effect in the repeat runs; inconclusive means weak or mixed curves, or effect the other way; inactive means flat fitted curve, though single readings scatter.
# Test: cAMP Responsive Elements (CRE) small molecule agonists, cell-based qHTS assay: qHTS cell viability counter screen (AID 2060914); further: nearly all actives have a fitted effect of over 50% in size
# Conditions: CRE-bla HEK293T viability, CellTiter-Glo luminescence, 5 h; series mostly up to 92.4 µM; activity change, negative = cytotoxicity: at the top concentration
# How it was run: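 HEK 293T CRE-bla; DMEM + 10% dialyzed FBS, 25 mM HEPES; 18 h pre-incubation; compound 3 h, 37 °C/5% CO2; CellTiter-Glo added after reporter read; luminescence after 30 min RT.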
# On the % scale 0 is the no-effect control and ±100 the full control effect; potency means the concentration at half of the fitted maximal effect.
Compound,Potency,"activity change, negative = cytotoxicity"
Cc1cc(N=Nc2ccccc2C)ccc1N,inactive,
Cc1cc(Cl)ccc1N=CN(C)C,inactive,
CCOP(=O)(OCC)O/C(=C/Cl)c1ccc(Cl)cc1Cl,,-2.17% (inactive)
Cc1ccc([N+](=O)[O-])[c]2c1[O][Hg]2,18.8 µM (active),
ClC(Cl)(Cl)Cl,,-4.63% (inactive)
C=CCC1=C(C)[C@@H](OC(=O)[C@@H]2[C@@H](C=C(C)C)C2(C)C)CC1=O,,-13.2% (inactive)
CC(C)N(C(=O)CCl)c1ccccc1,inactive,
OCC(c1ccc(Cl)cc1)c1ccc(Cl)cc1,,-18.9% (inactive)
Nc1ccccc1C(=O)OC/C=C/c1ccccc1,,-8.28% (inactive)
OCCCBr,,-0.553% (inactive)
C=CCOC(=O)C(C)(C)OC(=O)c1cc(-n2c(=O)cc(C(F)(F)F)n(C)c2=O)ccc1Cl,,4.27% (inactive)
COCC(=O)N(c1c(C)cccc1C)[C@H](C)C(=O)OC,,7.55% (inactive)
O=C(Nc1ccccc1)Nc1ccnc(Cl)c1,,-14.5% (inactive)
Nc1ccc(Cl)cc1C(=O)c1ccccc1,,0.666% (inactive)
CC(=O)c1cc2c(cc1C)C(C)(C)C(C)CC2(C)C (stereo not given),,-17.2% (inactive)
SCc1ccco1,,16.4% (inactive)
CN(C)CCO,inactive,
COc1cccc2c1cc([N+](=O)[O-])c1c(C(=O)O)cc3c(c12)OCO3,,13.5% (inactive)
COP(=S)(OC)Oc1cc(Cl)c(Br)cc1Cl,,-11.7% (inactive)
O=C(O)CC(Cl)C(=O)O (stereo not given),,5% (inactive)

Compound,Potency,"activity change, negative = cytotoxicity"
CC(C)N1C(=O)N(c2ccccc2)CSC1=NC(C)(C)C,,-18.1% (inactive)
OC(c1ccccc1)(c1ccccc1)C1CCNCC1,,-8.43% [at 42.5 µM] (inactive)
CCCCNC(=O)OCC#CI,inactive,
CNC(=O)N(C)c1nc2ccccc2s1,,-1.77% (inactive)
Cn1cc(C2=C(c3cn(C4CCN(Cc5ccccn5)CC4)c4ccccc34)C(=O)NC2=O)c2ccccc21,,17.6% [at 42.5 µM] (inactive)
C=CC(=O)OCC(CC)(COC(=O)C=C)COC(=O)C=C,,14.5% (inactive)
CCOC(=O)/C=C(C)/C=C/C[C@@H](C)CCCC(C)C,,15.8% (inactive)
CC(c1ccccc1)(c1ccc(O)cc1)c1ccc(O)cc1,,-5.77% (inactive)
CCCCn1cc[n+](C)c1,inactive,
CCCCOCN(C(=O)CCl)c1c(CC)cccc1CC,,-16.4% (inactive)
Nc1c(Br)cc(Br)c2c1C(=O)c1ccccc1C2=O,,-19.1% [at 18.9 µM] (inactive)
c1ccc2c(c1)CCCC2,inactive,
O=[N+]([O-])c1cccc2c([N+](=O)[O-])cccc12,61.4 µM (active),
c1cc2c(c(N3CCNCC3)c1)OCCO2,,0.444% [at 42.5 µM] (inactive)
CCCC[N+]1(C)CCCC1,inactive,
Nc1ccccc1C(=O)OCCc1ccccc1,inactive,
CO/N=C(\C(=O)OC)c1ccccc1CO/N=C(\C)c1cccc(C(F)(F)F)c1,,-20.1% (inactive)
Cc1ccc(Cl)c(O)c1,,2.97% [at 42.5 µM] (inactive)
c1ccc2c(c1)Sc1ccccc1N2CC1CN2CCC1CC2 (stereo not given),,-9.6% [at 42.5 µM] (inactive)
CCOc1cc(C=O)ccc1O,inactive,
